Compound activity as filed in PubChem.
Cycloheximide cs: affects cycloheximide protein synthesis inhibition readout, counter-screen. cell reporter, cycloheximide protein synthesis inhibition counterscreen. 300,000 compounds, 12% hits. max response, %; in the data active = max response mostly above about 13%, no sharp cut-off; inactive = mostly below about 14%; also: read at 38.3 µM for the half of the compounds with a filed dose; 0% is about no effect
AMA1-RON2 inh: inhibitors of Plasmodium falciparum AMA1-RON2 interaction. AlphaScreen AMA1-biotinylated RON2 peptide binding. Potency, µM (doses to about 58.2 µM), for inactives: top-dose activity change, negative = inhibition, hits mostly inhibitors. 360,000 compounds, 0.2% hits. AID 720542;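 also: potency is read from the fitted curve at half-maximal effect; 0% = vehicle wells and -100% = peptide control; nearly all actives have a fitted effect of over 45% in size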
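AMA1 (3D7) with his tag at 25 nM final met compounds first, then biotinylated RON2 peptide at 25 nM; detection used donor plus acceptor beads, 10 µg/mL apiece, read by AlphaScreen after 30 min at room temperature.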
Shiga toxin inh: Shiga toxin inhibition. inhibition, % at 38.7 µM. Vero cells, Shiga toxin protein synthesis inhibition reporter. 290,000 compounds, 9.2% hits; in the data active = inhibition mostly above about 28%, no sharp cut-off; inactive = mostly below about 43%; also: 0% is about no effect
Pf growth 48h: inhibits P. falciparum growth in the first generation, 48 h. AID 504832. P. falciparum luciferase growth in erythrocytes, 48 h. 310,000 compounds, 5.9% hits. Potency, µM (highest dose often 28.7 µM), for inactives: at the top dose activity change, negative = inhibition, hits mostly inhibitors; also: potency is read from the fitted curve at half-maximal effect; % is scaled to controls: 0 for no effect and ±100 for the full control effect
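A one-generation exposure of luciferase-tagged malaria parasites in RPMI 1640/Albumax erythrocyte culture, 37 C and 5% CO2. Inhibition is inferred from decreased luminescence after adding detection reagent.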
Pf growth 96h: P. falciparum growth inhibition at 96 hours; P. falciparum luciferase reporter growth, 96 h; Potency, µM (highest dose often 28.7 µM), without a hit: at the top dose activity change, negative = inhibition, usual class: inhibitors; 320,000 compounds, 6.9% hits; AID 504834; also: potency is read from the fitted curve at half-maximal effect; % is scaled to controls: 0 for no effect and ±100 for the full control effect
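Infected RBCs, 2% Hct / 0.05% parasitemia final; luciferase-reporter P. falciparum; cpd 96 h, 37 C, 5% CO2; luciferase detection reagent; luminescence.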
SARS PLP yeast: blocks SARS-CoV papain-like protease in a yeast assay; 330,000 compounds, 0.19% hits; Potency, µM (highest dose often 32.9 µM), inactives show at the highest dose activity, positive = growth rescue, most hits filed as activators; S. cerevisiae expressing SARS-CoV PLpro, growth rescue; calls by dose curve; also: potency is read from the fitted curve at half-maximal effect; 0% is about no effect; nearly all actives have a fitted effect of over 55% in size
* = called active by the depositor; ? = inconclusive; / = no result given; + = active, no number; [ ] = dose if it differs, or a comment. The list is not random: actives were taken first. Their share in the collection is about 19%. Unless noted, calls follow the shape of the dose curve; as a rule, active = well fitted curve in the direction sought with a large enough effect; inconclusive = small, poorly fitted or top-dose-only effect, or another doubt; inactive = no such curve, though single readings can be large; an effect the other way counts as inactive or inconclusive.

SMILES	Cycloheximide cs	AMA1-RON2 inh	Shiga toxin inh	Pf growth 48h	Pf growth 96h	SARS PLP yeast
Cc1cccc(C(=O)NNC(=O)c2ccc(F)cc2)c1	14.0*	-3.2%	16.4	2.7%	?	7.2%
CSc1nnc2ccc(-c3ccccn3)nn12	10.2	14.3%	25.2	?	6.1%	-2.7%
COc1ccc2nc(NC(=O)c3ccccc3C(=O)O)sc2c1	8.8	42.7%	-4.1	-83.6%	5.6%	-0.6%
c1ccc2c(CCN3CCCCC3)c[nH]c2c1	/	0.0%	/	/	/	/
CC1(C)c2ccccc2-c2nc3ccccc3cc2C1O (stereo not drawn)	18.1*	-0.3%	15.9	-4.3%	-1.6%	2.5%
COc1ccccc1-c1ccc(SCc2ccccc2F)nn1	28.7*	27.5%	66.0*	85.8%	114.9%	-4.3%
CCCN1CCC(=O)N([C@H](CSc2ccc(OC)cc2)CC(C)C)CC1	26.8*	-1.0%	71.0*	?	?	0.2%
C#CCOCCOCCOCCNc1nc(N2CCN(C(=O)C(CCC(=O)O)n3cc(C(N)CC(C)C)nn3)CC2)nc(N2CCN(C(=O)C(Cc3cc4ccccc4[nH]3)n3cc(C(N)Cc4ccc(O)cc4)nn3)CC2)n1 (stereo not drawn)	-3.1	12.4%	-9.6	-13.2%	2.0%	-1.6%
CCOC(=O)[C@H]1[C@H]2COc3ccc(C)cc3[C@@H]2N2C(=O)c3ccc(C)cc3NC(=O)[C@@]12C	/	-4.7%	/	?	?	0.0%
COc1ccccc1C(O)Cc1nc2ccccc2n1C (stereo not drawn)	63.3*	18.9%	107.5*	/	-24.8%	17.1%
O=C(OCc1ccccc1)[C@@H]1COC(c2ccc(Br)cc2)=N1	38.4*	/	+	/	/	/
COc1ccc(/C=N/NC(=S)Nc2ccccc2[N+](=O)[O-])cc1O	60.1*	57.2%	62.2*	130.9%	28.3%	?
O=C(COc1ccc(F)cc1)N1CCCc2ccccc21	11.3	15.4%	44.2	-1.9%	-0.4%	-14.4%
CC1=NNC(=O)C1CCC(=O)N/N=C/c1ccc(Cl)cc1Cl (stereo not drawn)	-3.5	32.0%	18.2	27.4%	4.5%	-3.2%
COc1ccc(Cc2cnc(N)s2)cc1	5.4	14.3%	24.0	55.2%	-0.3%	-0.1%
Cc1nc(-c2ccc([N+](=O)[O-])cc2)sc1C(=O)O	20.1*	-14.9%	36.4	95.5%	-7.2%	0.1%
O=S(=O)([O-])CCC[N+]1(CC#Cc2ccccc2)CCCCC1	-5.1	10.5%	26.0	7.6%	0.0%	3.3%
CCOc1ccc(S(=O)(=O)NCCC(=O)NC2CCCCC2)cc1	/	-30.6%	/	2.0%	4.0%	-1.8%
Cn1nc(-c2ccc(C(=O)Nc3cccnc3)cc2)c2ccccc2c1=O	0.4	9.7%	-6.3	6.57µM*	?	?
CCCCN(CC)CCCNC(=O)c1cn(CC(C)C)c(=O)c2c1c1ccccc1n2C	0.9	-3.6%	-6.4	13.1µM*	-25.2%	-1.1%
COc1ccc(Br)cc1S(=O)(=O)NCCc1cccs1	/	16.1%	/	/	/	-9.9%
Cc1ccccc1Nc1c(N)c(=O)oc2ccccc12	-0.4	-1.7%	-7.0	?	-1.1%	-3.7%
Cc1nc(-c2ccc(Cl)cc2)sc1C(=O)O	24.6	-13.0%	91.3*	120.5%	0.0%	-0.6%
COc1ccc(S(=O)(=O)N2CCCCCC2)cc1C(=O)N(C)Cc1ccc(C)cc1	/	14.2%	/	?	?	-0.1%
Cc1cc(C(=O)Nc2cccc(S(=O)(=O)N3CCCC3)c2)c2ccccc2n1	/	-2.8%	/	?	?	1.9%
SMILES	Cycloheximide cs	AMA1-RON2 inh	Shiga toxin inh	Pf growth 48h	Pf growth 96h	SARS PLP yeast
Cc1cccc(-c2ncc(CN3CCCC(CO)(Cc4ccccc4C)C3)cn2)c1 (stereo not drawn)	15.7	0.0%	22.7	?	?	-1.6%
O=C(NCc1ccc(F)cc1)c1cc(-c2cccs2)on1	25.7*	2.1%	24.8	38.0%	?	-6.1%
COc1cccc(C(=O)Nc2ccc(C(=O)c3ccccc3)cc2)c1	35.7*	-2.0%	/	2.8%	?	-7.4%
Cc1ccnc2nc(C(=O)Nc3nc4ccccc4s3)nn12	44.7*	43.8%	62.0*	82.7%	139.5%	-2.2%
Cc1ccc(CSCC(=O)NCCc2ccccc2)cc1	17.7*	-4.1%	84.8	22.2%	-16.5%	-4.0%
CCc1ccc(N(C(=O)c2snc(C(N)=O)c2N)C(C(=O)NC2CCCC2)c2ccco2)cc1 (stereo not drawn)	-2.3	1.8%	-6.7	?	5.5%	-0.1%
Cc1noc(C)c1C(=O)N(C)C[C@@H]1OCc2ccccc2-c2c(n(C)c3ccccc23)C(=O)N([C@H](C)CO)C[C@H]1C	/	11.0%	/	/	/	/
COc1cc(OC)c2c(-c3ccccc3)cc(=O)oc2c1C(CCN1CCCCC1)c1ccc2c(c1)OCO2 (stereo not drawn)	-2.9	-9.9%	-1.5	?	9.28µM*	-0.3%
CN(C)CCNC(=O)c1ccc(Cl)s1	-3.7	17.8%	31.8	35.0%	-18.5%	2.9%
CC(C(=O)N(C1CC1)C1(C(=O)Nc2ccccc2)CCCC1)N1C(=O)c2ccccc2C1=O (stereo not drawn)	-3.1	-5.5%	-24.9	/	?	-3.0%
COc1ccc(NS(=O)(=O)c2cccc(NC(=O)C34CCC(CC3)C4)c2)cc1	-2.9	6.6%	-2.1	-12.3%	?	2.4%
CCO[C@H]1OC(C(=O)N2CCOCC2)=C[C@@H](c2coc3ccccc3c2=O)[C@@H]1CCCO	4.8	3.8%	-17.9	24.7%	0.7%	-1.7%
Cc1nc(C)c(-c2ccc(SCc3ccccc3F)nn2)s1	32.5*	-5.9%	118.7*	55.4%	27.5%	-14.7%
COc1cc(-c2nnc(COC(=O)c3ccc(C)o3)o2)cc(OC)c1OC	/	-2.9%	/	0.4%	11.2%	-1.4%
Cc1ccc(S(=O)(=O)NCCCCCC(=O)N(C)C)cc1	6.7	-4.8%	-4.7	-11.4%	10.4µM*	-0.2%
C#CCOCCOCCOCCNc1nc(N2CCN(C(=O)[C@H]([C@@H](C)CC)n3cc([C@@H](N)Cc4ccc(O)cc4)nn3)CC2)nc(N2CCN(C(=O)[C@H](Cc3cc4ccccc4[nH]3)n3cc([C@@H](N)C(C)CC)nn3)CC2)n1 (stereo partly drawn)	1.1	/	-7.4	?	11.7µM*	-0.4%
CC1CN(S(=O)(=O)c2cccc(C(=O)Nc3ccc(S(=O)(=O)NC4=NCCCCC4)cc3)c2)CC(C)O1 (stereo not drawn)	/	-17.2%	/	13.1µM*	?	/
C=C1CCN(C(Cc2ccccc2)C(=O)NCc2ccc(Cl)c(Cl)c2)S(=O)(=O)c2ccccc21 (stereo not drawn)	9.5	/	18.8	/	/	/
COc1ccc(NC(=O)c2ccc(-c3csc(C)n3)cc2)cc1	35.8*	-1.9%	78.5*	100.3%	8.8%	-3.9%
Cc1cc(Cl)c2oc(C(=O)N(C)Cc3ccon3)c(C)c2c1	48.4*	16.1%	95.0*	30.1%	0.0%	-27.4%
CC(=O)Cn1cnc2c(cnn2-c2ccc(C)c(C)c2)c1=O	54.3*	-10.5%	91.2*	-16.8%[0.00184 µM]	-15.3%	-4.7%
COC(=O)c1ccc(NC(=O)c2cccc(OC)c2)cc1	56.5*	23.4%	91.3*	40.4%	-3.1%	-27.3%
CCCNC(=O)N1CCN(Cc2ccco2)CC1	-2.5	-11.7%	-16.2	7.6%	8.3%	7.1%
O=C(CCN1C(=O)/C(=C\c2ccc(F)cc2)SC1=S)Nc1ccccc1	7.1	-1.0%	-2.6	-8.0%	-4.9%	0.2%
